Results published in PubChem BioAssay (NCATS).
Inconclusive results are not listed. Entries that show only a call come without a potency. Unmarked numbers belong to inactive results. Active and inactive are the calls of the source. Calls come from the whole dose curve; as a rule, active = well fitted curve in the direction sought with a large enough effect; inconclusive = small, poorly fitted or top-dose-only effect, or another doubt; inactive = no such curve, though single readings can be large; an effect the other way counts as inactive or inconclusive.

Columns and labels:
[1] = Quantitative High-Throughput drug screen in 47 multiple myeloma cell lines against the NCATS MIPE library collection: KMS26_JCRB cell viability assay (AID 1918975); note: nearly all actives have a fitted effect of over 45% in size; note: potency is the fitted concentration of half-maximal effect
Procedure, shortened: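 Inhibition of cell viability is measured here. Each line was plated at 500 cells per well, treated with MIPE 4.0 drugs, kept 48 hours at 37C, then assayed for ATP content by CellTiter-Glo luminescence.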

[2] = Quantitative High-Throughput drug screen in 47 multiple myeloma cell lines against the NCATS MIPE library collection: NCIH929_DSMZ cell viability assay (AID 1918978); note: nearly all actives have a fitted effect of over 35% in size; note: potency is the fitted concentration of half-maximal effect
Procedure, shortened: (§1)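 qHTS format: cells plated (500/well), pin-dosed with MIPE 4.0 compounds, kept 48 h at 37 °C. Readout was CellTiter-Glo luminescence, median RLU.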

[3] = Quantitative High-Throughput drug screen in 47 multiple myeloma cell lines against the NCATS MIPE library collection: OCIMY1_PLB cell viability assay (AID 1918979); note: nearly all actives have a fitted effect of over 35% in size
Procedure, shortened: as §1

[4] = Quantitative High-Throughput drug screen in 47 multiple myeloma cell lines against the NCATS MIPE library collection: MM1S_ATCC cell viability assay (AID 1918980); note: nearly all actives have a fitted effect of over 45% in size; note: potency is the fitted concentration of half-maximal effect
Procedure, shortened: as §1

[5] = Quantitative High-Throughput drug screen in 47 multiple myeloma cell lines against the NCATS MIPE library collection: LP1_DSMZ cell viability assay (AID 1918982); note: nearly all actives have a fitted effect of over 35% in size; note: potency is the fitted concentration of half-maximal effect
Procedure, shortened: as §1

[6] = Quantitative High-Throughput drug screen in 47 multiple myeloma cell lines against the NCATS MIPE library collection: L363_DSMZ cell viability assay (AID 1918984); note: nearly all actives have a fitted effect of over 40% in size; note: potency is the fitted concentration of half-maximal effect
Procedure, shortened: as §1

[7] = Quantitative High-Throughput drug screen in 47 multiple myeloma cell lines against the NCATS MIPE library collection: KMS34_JCRB cell viability assay (AID 1918985); note: nearly all actives have a fitted effect of over 40% in size; note: potency is the fitted concentration of half-maximal effect
Procedure, shortened: as §1

[8] = Quantitative High-Throughput drug screen in 47 multiple myeloma cell lines against the NCATS MIPE library collection: OCIMY7_PLB cell viability assay (AID 1918987); conditions: OCI-MY7 myeloma viability, CellTiter-Glo ATP, 48 h; viability (% of DMSO): at 45.8 µM (top of the series); note: nearly all actives have a fitted effect of over 65% in size; note: potency is the fitted concentration of half-maximal effect
Procedure, shortened: as §1

[9] = Quantitative High-Throughput drug screen in 47 multiple myeloma cell lines against the NCATS MIPE library collection: OPM1_PLB cell viability assay (AID 1918989); note: nearly all actives have a fitted effect of over 40% in size; note: potency is the fitted concentration of half-maximal effect
Procedure, shortened: as §1

[10] = Quantitative High-Throughput drug screen in 47 multiple myeloma cell lines against the NCATS MIPE library collection: U266_ATCC cell viability assay (AID 1919864); note: nearly all actives have a fitted effect of over 35% in size; note: potency is the fitted concentration of half-maximal effect
Procedure, shortened: as §1

[11] = Quantitative High-Throughput drug screen in 47 multiple myeloma cell lines against the NCATS MIPE library collection: XG6_PLB cell viability assay (AID 1919865); note: nearly all actives have a fitted effect of over 40% in size; note: potency is the fitted concentration of half-maximal effect
Procedure, shortened: as §1

[12] = Quantitative High-Throughput drug screen in 47 multiple myeloma cell lines against the NCATS MIPE library collection: XG1_PLB cell viability assay (AID 1919866); note: nearly all actives have a fitted effect of over 35% in size; note: potency is the fitted concentration of half-maximal effect
Procedure, shortened: as §1

[13] = Quantitative High-Throughput drug screen in 47 multiple myeloma cell lines against the NCATS MIPE library collection: KMS28PE_JCRB cell viability assay (AID 1918983); note: nearly all actives have a fitted effect of over 35% in size; note: potency is the fitted concentration of half-maximal effect
Procedure, shortened: as §1

[14] = Quantitative High-Throughput drug screen in 47 multiple myeloma cell lines against the NCATS MIPE library collection: SKMM1_PLB cell viability assay (AID 1919863); conditions: SKMM1 myeloma viability, CellTiter-Glo ATP, 48 h; viability: hits give low values; note: nearly all actives have a fitted effect of over 35% in size; note: potency is the fitted concentration of half-maximal effect
Procedure, shortened: as §1

[15] = Quantitative High-Throughput drug screen in 47 multiple myeloma cell lines against the NCATS MIPE library collection: MM1R_ATCC cell viability assay (AID 1918981); note: nearly all actives have a fitted effect of over 35% in size; note: potency is the fitted concentration of half-maximal effect
Procedure, shortened: as §1

[16] = Quantitative High-Throughput drug screen in 47 multiple myeloma cell lines against the NCATS MIPE library collection: OCIMY5_PLB cell viability assay (AID 1918988); note: nearly all actives have a fitted effect of over 65% in size; note: potency is the fitted concentration of half-maximal effect
Procedure, shortened: as §1

[17] = Quantitative High-Throughput drug screen in 47 multiple myeloma cell lines against the NCATS MIPE library collection: MOLP8_DSMZ cell viability assay (AID 1918977); note: nearly all actives have a fitted effect of over 45% in size; note: potency is the fitted concentration of half-maximal effect
Procedure, shortened: as §1

[18] = Quantitative High-Throughput drug screen in 47 multiple myeloma cell lines against the NCATS MIPE library collection: MMM1_PLB cell viability assay (AID 1918976)
Procedure, shortened: as §1

Structure (SMILES) | Potency [1] | Potency [2] | Potency [3] | Potency [4] | Potency [5] | Potency [6] | Potency [7] | Potency [8] | Potency [9] | Potency [10] | Potency [11] | Potency [12] | Potency [13] | viability [14] [%] | Potency [15] | Potency [16] | Potency [17] | Potency [18] | Potency [14]
CCCCCN(C)CCC(O)(P(=O)(O)O)P(=O)(O)O | inactive | inactive | inactive | inactive | inactive | inactive | inactive | inactive | inactive | inactive | inactive | inactive |  |  |  |  |  |  | 
O=c1c(-c2ccc(O)cc2)coc2cc(O[C@@H]3O[C@H](CO)[C@H](O)[C@H](O)[C@H]3O)ccc12 | inactive | inactive | inactive | inactive |  | inactive | inactive |  | inactive |  | inactive | inactive | inactive | 171 |  |  |  |  | 
O=C(O)CCC1CCC(c2cc(F)ccc2F)(S(=O)(=O)c2ccc(Cl)cc2)CC1 (centres undefined) | inactive | 8.33 µM (active) | inactive | 1.66 µM (active) | inactive | 16.6 µM (active) |  | 2.64 µM (active) | 5.26 µM (active) | 6.62 µM (active) |  | 9.35 µM (active) | inactive |  | inactive | inactive |  |  | 
CC(C)(C)COc1ccc(-n2cc(C(=O)O)cn2)cc1C#N | inactive | inactive | inactive |  | inactive | inactive | inactive |  |  | inactive | inactive | inactive | inactive | 120 | inactive |  | inactive |  | 
Cc1ccc(F)c(NC(=O)Nc2ccc(-c3cccc4[nH]nc(N)c34)cc2)c1 | 23.5 µM (active) | 9.35 µM (active) |  |  | 16.6 µM (active) | 4.18 µM (active) | 26.4 µM (active) | 4.69 µM (active) | 10.5 µM (active) | 16.6 µM (active) | 16.6 µM (active) | 16.6 µM (active) | 26.4 µM (active) |  | 23.5 µM (active) | 20.9 µM (active) | 26.4 µM (active) |  | 
CC(C)(C)C(=O)Oc1ccc2c(c1)nc(NC(=O)c1cccc([N+](=O)[O-])c1)n2CCCO | inactive |  | inactive | 23.5 µM (active) |  |  |  |  | inactive |  | inactive | inactive |  |  |  | 18.7 µM (active) |  | 13.2 µM (active) | 
NC(=O)[C@@H](CCC(F)(F)F)N(Cc1ccc(-c2ncon2)cc1F)S(=O)(=O)c1ccc(Cl)cc1 | inactive |  | inactive | 16.6 µM (active) |  |  |  |  | 20.9 µM (active) | 10.5 µM (active) |  |  |  |  | inactive | 23.5 µM (active) |  | 26.4 µM (active) | 0.187 µM (active)
O=c1[nH]cnc2c1ncn2[C@H]1CC[C@@H](CO)O1 | inactive | inactive | inactive | 11.8 µM (active) | inactive | inactive |  |  |  | inactive | inactive | inactive |  | 151 | inactive | inactive | inactive |  | 
O=C(NC1CCOCC1)c1ccc(-c2cc(-c3cn[nH]c3-c3ccccn3)ccn2)cc1 | inactive | inactive | inactive |  | 14.8 µM (active) |  |  |  | inactive | inactive | inactive |  | inactive |  | 14.8 µM (active) |  |  |  | 
CC(C)n1nc(-c2ccc3oc(N)nc3c2)c2c(N)ncnc21 | 0.132 µM (active) |  |  | 0.0105 µM (active) |  |  |  | 2.64 µM (active) | 0.001 µM (active) |  |  |  | 0.0023 µM (active) |  |  | 4.69 µM (active) |  | 0.0026 µM (active) | 0.0074 µM (active)
C[C@H]1[C@H](NC(=O)C(=NOC(C)(C)C(=O)O)c2csc(N)n2)C(=O)N1S(=O)(=O)O | inactive |  | inactive | 14.8 µM (active) | inactive |  | inactive |  | inactive | 14.8 µM (active) |  |  |  | 114 | inactive |  | inactive |  | 
NC[C@@H]1O[C@@H](O[C@H]2[C@@H](O)[C@H](O[C@@H]3[C@@H](O)[C@@H](N)C[C@H](N)[C@H]3O[C@H]3O[C@H](CN)[C@@H](O)[C@@H](O)[C@H]3N)O[C@H]2CO)[C@H](N)[C@@H](O)[C@@H]1O | inactive | inactive | inactive |  | inactive | inactive | inactive |  | inactive | inactive | inactive | inactive |  |  | inactive | inactive |  |  | 
CC1(C)O[C@H]2C[C@@H]3[C@H]4CCC5=CC(=O)C=C[C@]5(C)[C@@]4(F)[C@@H](O)C[C@]3(C)[C@]2(C(=O)CO)O1 | inactive | 26.4 µM (active) | inactive | 0.0132 µM (active) | 0.0132 µM (active) |  | 0.0118 µM (active) |  | inactive | inactive | inactive | inactive | inactive | 108 |  |  |  |  | 
